Measurements: the supplement of paper PMC10981050
Values joined by “and” are separate entries in the source; they are usually repeats but may differ in a detail not shown here. Equal entries are not always repeated. Structures can show the parent of a compound that is named as a salt.

Key:
Assay in all cases: cell viability relative to vehicle control; higher = less cytotoxic
Settings in all cases: 10 µM
K562 = tested on: K562
Method in brief: (§1)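 Screening covered the Selleck bioactive, kinase and epigenetic probe libraries, less identity-inconsistent compounds, on CRISPR-edited mutant clones and isogenic wild-type clones of four leukaemia lines. Cells, at 2000 per well in 50 µL medium, received a single 10 µM acoustically dispensed dose. After 48 h the supernatant was removed and CellTiter-Glo luminescence was read. Viability was analysed in Genedata Screener as percent of the on-plate vehicle control.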

MARIMO = tested on: MARIMO
Method in brief: as §1

MOLM14 = tested on: MOLM14
Method in brief: as §1

OCI-AML2 = tested on: OCI-AML2
Method in brief: as §1

SMILES | cell viability (K562; SRSF2 genotype: SRSF2 P95H/wt) | cell viability (K562; SRSF2 genotype: SRSF2 wt/wt) [%] | cell viability (MARIMO; SRSF2 genotype: SRSF2 P95H/wt) [%] | cell viability (MARIMO; SRSF2 genotype: SRSF2 wt/wt) [%] | cell viability (MOLM14; SRSF2 genotype: SRSF2 P95H/wt) [%] | cell viability (MOLM14; SRSF2 genotype: SRSF2 wt/wt) [%] | cell viability (OCI-AML2; SRSF2 genotype: P95H/wt) [%] | cell viability (OCI-AML2; SRSF2 genotype: wt/wt) [%]
CCC[C@@H]1C[C@@H](C(=O)N[C@@H]([C@H]2O[C@H](SC)[C@H](O)[C@@H](O)[C@H]2O)[C@@H](C)O)N(C)C1 [Lincomycin hydrochloride (Lincocin)] | 102% and 79.7% | 82.2 | 88.7 | 95.2 | 92.6 | 91.7 | 79.5 | 93.9
CCCCCCCCCCCCCCCCOc1nc2ccc(C)cc2c(=O)o1 [Cetilistat] | 107% and 111% | 108 | 108 | 108 | 103 | 108 | 107 | 108
CC(C)[C@H](NC(=O)OCc1ccccc1)C(=O)N[C@@H](C)C(=O)N[C@@H](CC(=O)O)C(=O)CF | 109% and 102% | 106 | 99.8 | 102 | 104 | 104 | 102 | 97.4
Fc1ccc2[nH]ccc2c1-c1nc(N2CCOCC2)c2sc(CN3CCN(CC4CC4)CC3)cc2n1 | 77.2% and 81.7% | 76.6 | 68.5 | 67.3 | 45.5 | 45.1 | 40.4 | 34.5
CC(C)(Cc1ccc2ccccc2c1)NC[C@@H](O)COc1cccc(Cl)c1C#N | 10.7% and 3.37% | 1.65 | 26.8 | 25.5 | 8.56 | 2.3 | 0.55 | 1.15
CN1CC(=O)N2[C@H](c3ccc4c(c3)OCO4)c3[nH]c4ccccc4c3C[C@@H]2C1=O [Tadalafil (Cialis)] | 101% and 99.7% | 106 | 98.5 | 105 | 97.3 | 99.8 | 103 | 108
CC(=O)O[C@H]1CC/C(C)=C/CC/C(C)=C/C[C@]2(C(C)C)CC[C@@]1(C)O2 [Incensole acetate] | 85.8% and 85.7% | 91.2 | 85.1 | 89.2 | 68.8 | 67.7 | 84.1 | 85.2
C=C1/C(=C\C=C2/CCC[C@]3(C)[C@@H]([C@H](C)/C=C/[C@H](C)C(C)C)CC[C@@H]23)C[C@@H](O)C[C@@H]1O [Doxercalciferol (Hectorol)] | 81.4% and 88.8% | 86.5 | 69.6 | 46.8 | 68.5 | 70.8 | 55.3 | 73
COC(=O)CC[C@H](NC(=O)[C@H](CC(=O)OC)NC(=O)OCc1ccccc1)C(=O)N[C@H](C(=O)N[C@@H](CC(=O)OC)C(=O)CF)C(C)C | 101% and 95.3% | 93.7 | 99.4 | 104 | 100 | 97.3 | 98.4 | 103
O=C(O)c1ccco1 [2-Furoic acid] | 95.7% and 95.1% | 103 | 95.9 | 108 | 98.5 | 101 | 97.5 | 102
CCCCCCC1CCC(=O)O1 (stereo unspecified) | 96.5% and 97.2% | 97.8 | 97.3 | 101 | 103 | 102 | 96.3 | 106
Cc1cccc(Nc2nc(-c3ccncc3)cs2)c1 | 78.1% and 89.2% | 70.8 | 49.3 | 64.4 | 74.2 | 84.9 | 64.3 | 66.9
CCN(Cc1ccncc1)C(=O)C(CO)c1ccccc1 (stereo unspecified) [Tropicamide] | 102% and 103% | 108 | 107 | 103 | 97.7 | 106 | 109 | 116
CC(C)N(CC[C@H](c1ccccc1)c1cc(CO)ccc1O)C(C)C | 89.7% and 94% | 98.4 | 88.3 | 90.7 | 93.3 | 97.9 | 93.5 | 90.9
C=CC(=O)Nc1ccc2ncnc(Nc3ccc(OCc4cccc(F)c4)c(Cl)c3)c2c1 | 25.1% and 46.8% | 60 | 28.4 | 44.3 | 12.6 | 7.61 | 1.91 | 20.6
CCCCNc1ncc(-c2ccc(CN3CCOCC3)cn2)c(NC2CCC(O)CC2)n1 (stereo unspecified) | 70.7% and 94.8% | 88 | 60.7 | 62.3 | 7.3 | 4.78 | 16.1 | 22.9
O=C(O)CCC(=O)O [Succinic acid] | 90.3% and 88.2% | 88 | 83.8 | 96.1 | 93.1 | 93.6 | 85.1 | 97.5
CCCCc1nc(Cl)c(CO)n1Cc1ccc(-c2ccccc2-c2nnn[nH]2)cc1 [Losartan potassium] | 106% and 103% | 104 | 103 | 114 | 104 | 104 | 102 | 106
CC(=O)O[C@]1(C(C)=O)CC[C@H]2[C@@H]3CCC4=CC(=O)CCC4=C3[C@@H](c3ccc(N(C)C)cc3)C[C@@]21C [Ulipristal acetate] | 91% and 94.2% | 86.7 | 81.7 | 95.2 | 82.3 | 93.6 | 84.6 | 89.5
Cc1cc(O)c(C(=O)CCC(C)C)c(=O)o1 [Pogostone] | 104% and 98.3% | 101 | 95.7 | 106 | 96.5 | 99.5 | 95.9 | 99.5
Cc1cc(N2CCOCC2)cc2[nH]c(-c3c(NCC(O)c4cccc(Cl)c4)cc[nH]c3=O)nc12 (stereo unspecified) | 46.4% and 36.7% | 52.1 | 33.2 | 31 | 5.77 | 9.63 | 7.45 | 18

SMILES | cell viability (K562; SRSF2 genotype: SRSF2 P95H/wt) | cell viability (K562; SRSF2 genotype: SRSF2 wt/wt) [%] | cell viability (MARIMO; SRSF2 genotype: SRSF2 P95H/wt) [%] | cell viability (MARIMO; SRSF2 genotype: SRSF2 wt/wt) [%] | cell viability (MOLM14; SRSF2 genotype: SRSF2 P95H/wt) [%] | cell viability (MOLM14; SRSF2 genotype: SRSF2 wt/wt) [%] | cell viability (OCI-AML2; SRSF2 genotype: P95H/wt) [%] | cell viability (OCI-AML2; SRSF2 genotype: wt/wt) [%]
CC(=O)O[C@H]1C(=O)[C@@]2(C)[C@H]([C@H](OC(=O)c3ccccc3)[C@]3(O)C[C@H](OC(=O)[C@H](O)[C@@H](NC(=O)c4ccccc4)c4ccccc4)C(C)=C1C3(C)C)[C@]1(OC(C)=O)CO[C@@H]1C[C@@H]2O [7-Epitaxol] | 19.6% and 30.7% | 26.1 | 7.11 | 4.44 | 8 | 2.61 | 6.19 | 12.1
O=c1c2ccccc2nc2n1CCc1c-2[nH]c2ccccc12 [Rutaecarpine (Rutecarpine)] | 103% | 103 | 98.5 | 106 | 101 | 103 | 95.5 | 104
CC(C)NC(=O)COc1cccc(-c2nc(Nc3ccc4[nH]ncc4c3)c3ccccc3n2)c1 | 73.5% and 97.8% | 84.7 | 68.6 | 72.4 | 93.6 | 89.8 | 110 | 87.8
CC1(C)Cc2c(sc(NC(=O)c3ccn[nH]3)c2C(N)=O)C(C)(C)O1 | 103% and 101% | 109 | 96.6 | 93.3 | 110 | 102 | 101 | 104
CC(=O)Oc1cccc2ccccc12 [1-Naphthyl acetate] | 90.4% and 85.3% | 95.8 | 92.4 | 97.5 | 93.7 | 93.8 | 93.3 | 90.8
C[C@H]1COC2(CCN(c3nc(=O)c4cc(C(F)(F)F)cc([N+](=O)[O-])c4s3)CC2)O1 (racemic) [BTZ043 racemate] | 88.3% and 84.3% | 84.1 | 82.4 | 86.7 | 87 | 85.3 | 91.7 | 86.9
O=C(O)c1cc(O)ccc1O [Gentisic acid] | 100% and 104% | 99.6 | 101 | 105 | 101 | 102 | 102 | 111
CCN(CC)CCNC(=O)c1c(C)[nH]c(/C=C2\C(=O)Nc3ccc(F)cc32)c1C [Sunitinib Malate] | 17.8% and 22.7% | 12.7 | 18.5 | 19.4 | 0.31 | 0.38 | 0.42 | 1.47
CN(C)CC(c1ccc(O)cc1)C1(O)CCCCC1 (stereo unspecified) [Desvenlafaxine Succinate] | 96.4% and 90.5% | 101 | 98.4 | 103 | 98.4 | 100 | 100 | 90
C=C(C(=O)O)C1CCC(C)C2CCC(C)=CC12 (stereo unspecified) [Artemisic acid] | 114% and 110% | 113 | 108 | 90.8 | 104 | 108 | 99.1 | 103
C/C(=C(/CCOC(=O)c1ccccc1)SC(=O)c1ccccc1)N(C=O)Cc1cnc(C)nc1N [Dibenzoyl Thiamine] | 103% | 107 | 96.5 | 94 | 90.8 | 102 | 99.1 | 109
CC(=O)Oc1ccc(C(=C2CCCCC2)c2ccc(OC(C)=O)cc2)cc1 [Cyclofenil] | 98% and 94.2% | 98.5 | 96.8 | 95.8 | 94.3 | 102 | 96.8 | 96.9
Cc1c(CN2CCN(C(=O)[C@H](C)O)CC2)sc2c(N3CCOCC3)nc(-c3cnc(N)nc3)nc12 [Apitolisib (GDC-0980, RG7422)] | 43.1% and 43.8% | 38.9 | 39.7 | 33.8 | 21.7 | 21.6 | 5.46 | 14.5
OC[C@H]1O[C@H](OC[C@H]2O[C@H](O[C@]3(CO)O[C@H](CO)[C@@H](O)[C@@H]3O)[C@H](O)[C@@H](O)[C@@H]2O)[C@H](O)[C@@H](O)[C@H]1O [D-(+)-Raffinose pentahydrate] | 114% and 103% | 118 | 104 | 103 | 112 | 113 | 104 | 103
O=S(=O)(c1ccc2c(c1)C(=NO)c1cc(S(=O)(=O)N3CCCCC3)ccc1-2)N1CCCCC1 | 0.51% and 0.55% | 0.51 | 3.1 | 0.51 | 0.31 | 30.1 | 0.87 | 0.36
C#C[C@]1(O)CC[C@H]2[C@@H]3CCc4cc(OC)ccc4[C@H]3CC[C@@]21C [Mestranol] | 79% and 93.7% | 96.3 | 78.5 | 76 | 90.7 | 99.9 | 74.9 | 82
C[C@@H]1CN(c2c(F)c(N)c3c(=O)c(C(=O)O)cn(C4CC4)c3c2F)C[C@H](C)N1 [Sparfloxacin] | 103% | 108 | 99.7 | 104 | 101 | 106 | 109 | 105
COc1ccc([C@@H]2CC(=O)c3c(O)cc(O)cc3O2)cc1O [Hesperetin] | 105% and 99.8% | 100 | 93.3 | 112 | 107 | 108 | 86.7 | 94.8
Cc1nn(C)c(COc2ccc(N3CCN(S(=O)(=O)N(C)C)CC3)cc2)c1-c1cccc2c(CCCOc3cccc4ccccc34)c(C(=O)O)n(CCN3CCOCC3)c12 | 93.7% and 106% | 99.8 | 101 | 107 | 98.3 | 101 | 103 | 103
CC(C)C(C)C(O)C(O)C(C)C1CCC2C3COC(=O)C4CC(O)C(O)CC4(C)C3CCC12C (stereo unspecified) [Brassinolide] | 98.5% and 94.6% | 99.3 | 107 | 115 | 95.8 | 103 | 120 | 103
CCOc1ccccc1OC(c1ccccc1)C1CNCCO1 (stereo unspecified) [Reboxetine mesylate] | 94.5% and 93.4% | 90.7 | 81.9 | 91.7 | 92.2 | 95.8 | 70.1 | 97.4
